The record followed here is PubChem BioAssay (EPA / NIEHS).

The structures appear in SMILES notation. Inconclusive results are not listed. Activity calls are given as the source filed them. Rule for the calls, unless noted: active = hit-call score of the fitted dose curve at least 0.9, where 1 is the maximum; inconclusive = response in the unintended direction; inactive = score below 0.9.

Test [1] deals with Peroxisome proliferator-activated receptor gamma (Homo sapiens) (UniProt P37231). The test is described as follows: NVS_NR_hPPARg: NovaScreen (NVS) Nuclear Receptor Binding Assay for human Peroxisome Proliferator-activated Receptor gamma (PPARg) (AID 2283370). In short, it runs like this:
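Fluorescence polarization readout of ligand binding to extracted human PPARg, measured at 2 h. Duplicate single-point screen at 25 uM, then concentration-series retesting; activity defined as signal loss versus DMSO.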

Test [2] addresses Bile acid receptor (Homo sapiens) (UniProt Q96RI1). The test can be described thus: OT_FXR_FXRSRC1_0480: Odyssey Thera (OT) 8-hour HEK293T Protein-Complementation Assay for Farnesoid X receptor/SRC-1 Co-activator (AID 2283383). In short, it runs like this: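 HEK293T protein-fragment complementation assay: FXR and SRC-1 coactivator are fused to reporter fragments, and their interaction restores a fluorescent reporter. Readout was taken 8 h after dosing, with gain of signal fit relative to DMSO.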

Test [3] can be described thus: CEETOX_H295R_11DCORT: CeeTox H295R High-throughput Steroidogenesis Assay for 11-Deoxycortisol (11DCORT) (AID 2283432; active = hit-call score of the fitted dose curve at least 0.9, where 1 is the maximum; inactive = score below 0.9;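 note: 11-deoxycortisol secreted into the medium measured by LC-MS/MS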). The note with it: actives raise or lower the signal. In short, it runs like this:
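H295R cells; 10 uM forskolin prestim 48 h; compound in 0.1% DMSO 48 h; media extracted with MTBE; 11-deoxycortisol by LC-MS/MS, 7-point standard curve; gain/loss vs DMSO baseline; viability by MTT in same wells.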

A short description of test [4]: CEETOX_H295R_CORTIC: CeeTox H295R High-throughput Steroidogenesis Assay for Corticosterone (CORTIC) (AID 2283437; active = hit-call score of the fitted dose curve at least 0.9, where 1 is the maximum; inactive = score below 0.9;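 note: corticosterone secreted into medium quantified by mass spectrometry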). The note with it: actives raise or lower the signal. The procedure, abridged:
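Corticosterone secreted into medium is measured by reverse-phase HPLC with tandem MS following liquid-liquid extraction. Cells are forskolin-stimulated (10 uM, 48 h) before 48 h test exposure; activity fitted in both directions against DMSO.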

A short description of test [5]: CEETOX_H295R_CORTISOL: CeeTox H295R High-throughput Steroidogenesis Assay for Cortisol (AID 2283438; active = hit-call score of the fitted dose curve at least 0.9, where 1 is the maximum; inactive = score below 0.9;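 note: cortisol secreted into medium quantified by LC-MS/MS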). The note with it: actives raise or lower the signal. In short, it runs like this:
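Forskolin-primed H295R cells (10 uM, 48 h) treated 48 h with test chemical in 0.1% DMSO. Cortisol in medium quantified by MTBE extraction and HPLC-MS/MS; bidirectional fit vs DMSO, MTT viability in same wells.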

The nature of test [6]: CEETOX_H295R_DOC: CeeTox H295R High-throughput Steroidogenesis Assay for DOC (AID 2283439; active = hit-call score of the fitted dose curve at least 0.9, where 1 is the maximum; inactive = score below 0.9). The note with it: actives raise or lower the signal. In short, it runs like this:
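H295R cells prestimulated 48 h with 10 uM forskolin, then exposed 48 h to test chemical (0.1% DMSO final). Medium 11-deoxycorticosterone measured by HPLC-MS/MS after MTBE extraction; bidirectional fit vs DMSO, viability checked by MTT in same wells.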

Test [7] can be described thus: CCTE_Deisenroth_AIME_384WELL_CTox_Active: Cytotoxicity Assessment (CTOX) in CCTE's 384-well Estrogen Receptor Transactivation Assay with AIME metabolic competence (metabolism positive), Deisenroth Lab (AID 2284037).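 Note: chemicals first conditioned 2 h by alginate-bound induced rat liver S9 before cells; activity means signal loss indicating cell death.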 In short, it runs like this: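 Cytotoxicity in VM7Luc4E2 breast cells, 24 hour, measured as protease-substrate fluorescence loss, after 2-hour metabolic conditioning with induced rat hepatic S9 in alginate microspheres. Concentrations 0.002 - 200 uM, 10 points, bidirectional fitting.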

In test [8] the target is Androgen receptor (Homo sapiens) (UniProt P10275). The test can be described thus: ATG_AR_TRANS: Attagene TRANS-FACTORIAL HepG2 Assay for human Androgen Receptor (AR) (AID 2282973). The note with it: HepG2 Attagene TRANS-FACTORIAL AR reporter transcription. The procedure, abridged:
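Transcriptional activity of an exogenous AR–Gal4 fusion read as GAL4-UAS reporter transcript levels in transfected human HepG2 cells after 24 h dosing. Detection via RT-PCR, 6-FAM labelling, HpaI digest and capillary electrophoresis; increase over DMSO baseline.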

The target in test [9] is human Ephrin type-A Receptor 1 (EphA1), EPHA1 (gene 2041) (UniProt P21709). The test is described as follows: NVS_ENZ_hEphA1: NovaScreen (NVS) Enzymatic Assay for human Ephrin type-A Receptor 1 (EphA1) (AID 2283158).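 Note: activity is signal loss versus DMSO meaning EphA1 kinase inhibition.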 In short, it runs like this:
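Fluorescent substrate conversion, resolved by mobility-shift separation, measured 1 hour post-dosing using recombinant enzyme; signal loss relative to DMSO baseline. Single-concentration duplicates at 25 uM preceded singleton concentration series topping at 50 uM.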

Test [10] addresses rat Peripheral-type Benzodiazepine Receptor (PBR), Tspo (gene 24230) (UniProt P16257). The test can be described thus: NVS_MP_rPBR: NovaScreen (NVS) Membrane Protein Assay for rat Peripheral-type Benzodiazepine Receptor (PBR) (AID 2283335). The procedure, abridged: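 Rat kidney membranes; radioligand binding with displacement, filter-based scintillation counting, 1 h incubation. Primary screen in duplicate at 25 uM, actives followed in concentration series; loss of binding vs DMSO.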

The nature of test [11]: CCTE_Padilla_ZF_Score.General: CCTE's 144 Hour Post-fertilization zebrafish Assay Score for General Malformation, Padilla Lab (AID 2284411; active = hit-call score of the fitted dose curve at least 0.9, where 1 is the maximum; inactive = score below 0.9). In short, it runs like this:
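Wild-type zebrafish embryos were plated singly at 6-8 hpf in 10% Hanks' and exposed in sealed wells at 26C until rinsed on 5 dpf. At 6 dpf two blinded assessors scored mortality, hatching and malformations by stereomicroscopy; gain-of-signal versus DMSO.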

The target of test [12] is Peroxisome proliferator-activated receptor gamma (Homo sapiens) (UniProt P37231). The test is described as follows: OT_PPARg_PPARgSRC1_0480: Odyssey Thera (OT) 8-hour Protein-Complementation Assay for Peroxisome Proliferator-activated Receptor Gamma / SRC-1 Co-activator (AID 2283387).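 Note: nuclear to cytoplasmic split Venus YFP fluorescence ratio reporting PPARg SRC-1 interaction.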 In short, it runs like this:
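Read-out: 488 nm N/C fluorescence ratio from complemented Venus YFP fragments, ≥350 cells per image, gain-of-signal fitted against DMSO baseline. Fusions of PPARg/SRC-1 with IFP1/IFP2 expressed transiently in HEK293T; compounds applied 8 h.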

Test [13] can be described thus: CEETOX_H295R_OHPREG: CeeTox H295R High-throughput Steroidogenesis Assay for OH-Pregnenolone (OHPREG) (AID 2283434; active = hit-call score of the fitted dose curve at least 0.9, where 1 is the maximum; inactive = score below 0.9). The note with it: actives raise or lower the signal. In short, it runs like this:
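Hormone levels in spent medium were measured by tandem mass spectrometry following liquid-liquid extraction. Cells (H295R) had been forskolin-stimulated (10 uM, 48 h) before a 48 h chemical exposure at 0.1% DMSO, with activity fitted in both directions against DMSO.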

The nature of test [14]: CEETOX_H295R_OHPROG: CeeTox H295R High-throughput Steroidogenesis Assay for OH-Progesterone (OHPROG) (AID 2283435; active = hit-call score of the fitted dose curve at least 0.9, where 1 is the maximum; inactive = score below 0.9;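 note: human adrenal H295R cells primed 48 h with 10 µM forskolin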). The note with it: actives raise or lower the signal. In short, it runs like this:
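H295R adrenal cells prestimulated 48 h with 10 uM forskolin, then exposed 48 h to chemical (0.1% DMSO final). 17alpha-hydroxyprogesterone in medium quantified by HPLC-MS/MS; bidirectional fit versus DMSO, with MTT viability measured in the same wells.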

A short description of test [15]: CEETOX_H295R_PROG: CeeTox H295R High-throughput Steroidogenesis Assay for Progesterone (PROG) (AID 2283442; active = hit-call score of the fitted dose curve at least 0.9, where 1 is the maximum; inactive = score below 0.9;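 note: human H295R adrenal cells primed with 10 µM forskolin before dosing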). The note with it: actives raise or lower the signal. In short, it runs like this: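 Progesterone secreted by human H295R cells was measured by LC-MS/MS following 48 h chemical exposure at 0.1% DMSO, preceded by 48 h forskolin (10 uM) stimulation. Same-well MTT viability; cytotoxic concentrations diluted 10- or 100-fold and retested.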

For test [16], the system named is Sodium/Iodide Symporter (NIS), SLC5A5 (gene 6528). The test is described as follows: CPHEA_Stoker_NIS_Inhibition_RAIU: CPHEA's Radioactive Iodide Uptake (RAIU) Assay for Sodium/Iodide Symporter (NIS) Inhibition, Stoker and Laws Labs (AID 2283841). The procedure, abridged: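 HEK293T cells stably expressing human NIS (hNIS-HEK293T-EPA) were exposed to test chemicals at 0.001–100uM (0.5% final DMSO) with 125I at a final 329pM in HBSS/10mM HEPES pH 7.4. After 2 hours at room temperature and ice-cold washes, intracellular 125I was counted as CPM and normalized to DMSO wells.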

Test [17] is described as follows: CPHEA_Stoker_NIS_Cytotoxicity: Cytotoxicity Assessment for CPHEA's Radioactive Iodide Uptake (RAIU) Assay for Sodium/Iodide Symporter (NIS) Inhibition, Stoker and Laws Labs (AID 2283897). In short, it runs like this:
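hNIS-HEK293T-EPA human kidney cells were exposed for 2 hours at room temperature to test chemicals (0.001–100uM, 0.5% final DMSO) in HEPES-buffered HBSS, pH 7.4. Viability was read as ATP content by luciferase bioluminescence, loss of signal versus DMSO.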

In test [18] the target is Ratio of Nucleoli Translocation and Cytoplasm, AR (gene 367) (UniProt P10275). The test can be described thus: UPITT_HCI_U2OS_AR_TIF2_Nucleoli_Cytoplasm_Ratio_Antagonist: University of Pittsburgh U2OS Androgen Receptor-Transcriptional Intermediary Factor 2 (AR-TIF2) Antagonism High Content Imaging Assay for Ratio of Nucleoli Translocation and Cytoplasm (AID 2283999).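 Note: antagonists lower the DHT-driven ratio of nucleolar to cytoplasmic red signal.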 The procedure, abridged: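 U2OS cells co-expressing RFP-tagged human AR and GFP-tagged TIF2, antagonist mode with DHT as baseline. Nucleolar-to-cytoplasmic red fluorescence ratio imaged by high-content microscopy; final compound 20 uM (0.2% DMSO) primary, 0.195–50 uM (0.5% DMSO) concentration-response.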
Sequence of Ratio of Nucleoli Translocation and Cytoplasm, AR (gene 367) (P10275 whole entry, looked up): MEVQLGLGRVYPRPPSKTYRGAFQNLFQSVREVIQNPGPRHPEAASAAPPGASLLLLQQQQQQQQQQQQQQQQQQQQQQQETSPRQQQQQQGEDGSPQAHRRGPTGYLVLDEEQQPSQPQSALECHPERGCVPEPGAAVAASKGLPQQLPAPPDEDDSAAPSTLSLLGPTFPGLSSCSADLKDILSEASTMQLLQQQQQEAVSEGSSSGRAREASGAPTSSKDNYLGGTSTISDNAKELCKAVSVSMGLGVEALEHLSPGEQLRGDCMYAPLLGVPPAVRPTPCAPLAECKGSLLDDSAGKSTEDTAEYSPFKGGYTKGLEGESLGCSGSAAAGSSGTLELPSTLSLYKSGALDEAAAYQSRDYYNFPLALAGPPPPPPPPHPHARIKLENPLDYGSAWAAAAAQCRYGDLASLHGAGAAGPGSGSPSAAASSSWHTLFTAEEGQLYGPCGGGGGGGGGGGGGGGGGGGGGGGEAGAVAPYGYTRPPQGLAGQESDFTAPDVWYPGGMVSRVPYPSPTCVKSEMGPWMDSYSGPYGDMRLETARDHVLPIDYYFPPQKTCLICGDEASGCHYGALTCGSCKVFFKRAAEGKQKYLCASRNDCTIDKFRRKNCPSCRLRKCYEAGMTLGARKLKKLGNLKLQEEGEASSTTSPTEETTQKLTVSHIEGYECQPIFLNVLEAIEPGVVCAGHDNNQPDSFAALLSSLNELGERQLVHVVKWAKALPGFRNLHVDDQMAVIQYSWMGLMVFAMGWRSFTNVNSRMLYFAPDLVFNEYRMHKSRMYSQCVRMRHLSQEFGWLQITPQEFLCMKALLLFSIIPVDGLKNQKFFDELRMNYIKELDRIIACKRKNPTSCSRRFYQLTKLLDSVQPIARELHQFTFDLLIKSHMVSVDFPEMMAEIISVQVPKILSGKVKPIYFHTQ

Sequence of Androgen receptor (Homo sapiens) (P10275 whole entry, looked up, the tested form may be a part): as the sequence (P10275 whole entry, looked up) above
Sequence of Peroxisome proliferator-activated receptor gamma (Homo sapiens) (P37231 whole entry, looked up, the tested form may be a part): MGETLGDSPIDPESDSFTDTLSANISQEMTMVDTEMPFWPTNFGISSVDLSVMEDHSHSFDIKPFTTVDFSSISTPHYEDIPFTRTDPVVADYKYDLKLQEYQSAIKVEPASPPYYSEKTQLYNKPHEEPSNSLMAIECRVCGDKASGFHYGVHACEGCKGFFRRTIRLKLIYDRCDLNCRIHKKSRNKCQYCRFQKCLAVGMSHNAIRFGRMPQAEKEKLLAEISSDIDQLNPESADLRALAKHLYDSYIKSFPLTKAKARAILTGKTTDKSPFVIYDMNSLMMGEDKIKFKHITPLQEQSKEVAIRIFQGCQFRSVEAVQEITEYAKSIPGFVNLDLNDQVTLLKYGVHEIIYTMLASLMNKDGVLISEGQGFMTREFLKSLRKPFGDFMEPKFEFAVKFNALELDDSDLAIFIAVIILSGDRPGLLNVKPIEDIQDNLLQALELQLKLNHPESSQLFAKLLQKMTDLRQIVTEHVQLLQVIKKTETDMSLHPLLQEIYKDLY
Sequence of Bile acid receptor (Homo sapiens) (Q96RI1 whole entry, looked up, the tested form may be a part): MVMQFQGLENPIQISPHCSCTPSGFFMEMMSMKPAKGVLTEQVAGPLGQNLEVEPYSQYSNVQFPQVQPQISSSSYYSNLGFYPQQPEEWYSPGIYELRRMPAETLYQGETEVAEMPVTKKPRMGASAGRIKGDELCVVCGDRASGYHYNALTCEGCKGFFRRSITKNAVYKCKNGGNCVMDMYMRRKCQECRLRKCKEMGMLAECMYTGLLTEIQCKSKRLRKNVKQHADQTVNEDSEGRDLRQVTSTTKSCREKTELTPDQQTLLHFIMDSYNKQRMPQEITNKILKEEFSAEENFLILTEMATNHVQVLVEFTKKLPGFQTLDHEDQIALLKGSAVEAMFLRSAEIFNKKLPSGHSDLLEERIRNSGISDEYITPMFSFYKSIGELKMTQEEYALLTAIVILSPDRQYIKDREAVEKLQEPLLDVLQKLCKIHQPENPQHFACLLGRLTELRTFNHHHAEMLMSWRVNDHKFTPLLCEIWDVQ
Sequence of human Ephrin type-A Receptor 1 (EphA1), EPHA1 (gene 2041) (P21709 whole entry, looked up): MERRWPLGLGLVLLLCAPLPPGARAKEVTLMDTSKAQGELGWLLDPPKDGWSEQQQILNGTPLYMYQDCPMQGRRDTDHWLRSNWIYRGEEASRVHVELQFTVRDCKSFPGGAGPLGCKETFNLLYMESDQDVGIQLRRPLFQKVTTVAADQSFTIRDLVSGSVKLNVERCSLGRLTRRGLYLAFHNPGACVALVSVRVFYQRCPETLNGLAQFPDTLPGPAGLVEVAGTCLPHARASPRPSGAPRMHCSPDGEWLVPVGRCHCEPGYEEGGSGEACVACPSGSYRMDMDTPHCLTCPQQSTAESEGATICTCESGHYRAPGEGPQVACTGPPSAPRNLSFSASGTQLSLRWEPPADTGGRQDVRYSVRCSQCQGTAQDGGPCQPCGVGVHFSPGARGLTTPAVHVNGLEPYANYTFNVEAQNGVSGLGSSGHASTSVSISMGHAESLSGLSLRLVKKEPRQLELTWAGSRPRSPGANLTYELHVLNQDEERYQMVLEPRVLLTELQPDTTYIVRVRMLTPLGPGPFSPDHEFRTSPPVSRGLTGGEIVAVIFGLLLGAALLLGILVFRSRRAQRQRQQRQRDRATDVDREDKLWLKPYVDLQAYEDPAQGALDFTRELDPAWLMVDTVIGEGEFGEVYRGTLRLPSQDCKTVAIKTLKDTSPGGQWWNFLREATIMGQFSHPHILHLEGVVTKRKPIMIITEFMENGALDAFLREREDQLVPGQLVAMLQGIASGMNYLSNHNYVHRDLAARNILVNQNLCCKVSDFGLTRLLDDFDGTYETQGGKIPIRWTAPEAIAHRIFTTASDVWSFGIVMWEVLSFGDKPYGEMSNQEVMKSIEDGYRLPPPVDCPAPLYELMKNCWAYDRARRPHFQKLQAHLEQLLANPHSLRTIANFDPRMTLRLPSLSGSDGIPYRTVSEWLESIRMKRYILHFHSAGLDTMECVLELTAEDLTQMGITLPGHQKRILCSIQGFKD
Sequence of rat Peripheral-type Benzodiazepine Receptor (PBR), Tspo (gene 24230) (P16257 whole entry, looked up): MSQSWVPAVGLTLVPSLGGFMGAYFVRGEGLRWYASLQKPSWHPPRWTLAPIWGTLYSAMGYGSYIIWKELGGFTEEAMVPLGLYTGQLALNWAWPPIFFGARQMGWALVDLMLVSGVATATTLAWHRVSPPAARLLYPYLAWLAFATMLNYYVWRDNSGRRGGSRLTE

As a reminder, the AC50 is the midpoint of the concentration-response curve, whichever way the signal moves. Take `Cc1cc(C)c(C2=C(OC(=O)CC(C)(C)C)C3(CCCC3)OC2=O)c(C)c1`: the compound was classed as inactive in test [1], in test [2], in test [4], in test [6] and in test [7]. The AC50 in [3] was 72.4 µM (active); in test [5] it was 69.2 µM (active).
`Nc1ccccc1C(=O)Oc1ccc2ccccc2c1`: the outcome in test [8] was inactive.
`BrCBr`: the compound was classed as inactive in test [9].
Regarding `c1cc(OCC2CO2)ccc1Cc1ccc(OCC2CO2)cc1` (stereo not drawn), in test [8], the outcome was inactive.
Turning to `Cc1ncc(C[n+]2csc(CCO)c2C)c(N)n1`, in test [9], the result was inactive.
As for `CC(C)CCCCCCCOP(=O)(Oc1ccccc1)Oc1ccccc1`, the AC50 in test [10] was 2.91 µM (active).
On to `O=C(O)CCCc1ccc(N(CCCl)CCCl)cc1`, for which the compound was called inactive in test [9].
For `CNC(=N[N+](=O)[O-])NCC1CCOC1` (stereo not drawn), the call in test [7] was inactive.
Turning to `O=C1C=CC(=O)C=C1`, the result in [11] was inactive.
With `CC(Cc1ccc(C(C)(C)C)cc1)CN1C[C@@H](C)O[C@@H](C)C1` (stereo partly drawn), the AC50 in [2] was 11.3 µM (active); in test [3] it was 13.8 µM (active); in test [13] it was 0.0454 µM (active); in [14], 0.316 µM (active); in [5] it was 39.5 µM (active); in [6], 9.92 µM (active). Moreover, the AC50 in [15] is 0.053 µM (active). Further, the compound was classed as inactive in test [12], in [4], in test [16] and in test [17].
Consider `C=CCN(CC=C)C(=O)C(Cl)Cl`, for which the compound was called inactive in test [7].
With `COc1cc(OC)nc(Oc2cccc(Oc3nc(OC)cc(OC)n3)c2C(=O)O)n1`, the call in test [8], in [1], in test [2] and in test [18] was inactive.
For `O=[N+]([O-])C=Cc1ccccc1`, the result in [9] was inactive. Moreover, the AC50 in test [11] is 2.31 µM (active).
`CCCCCCCCCCCCCCCC[N+](C)(C)C`: the AC50 in [16] was 10.2 µM (active). Moreover, the result in test [17] and in test [7] was inactive.
Take `Nc1ccccc1`: the result in [12] and in test [7] was inactive.
For `SCc1ccco1`, in test [8], the outcome was inactive.
The same measure, in the same setting: the entry for `CCCCOP(=O)(O)OCCCC` is “inactive”.
Consider `O=S(=O)(O)OOS(=O)(=O)O`, for which the compound was classed as inactive in [7].
As to `CCc1cccc(C)c1N(C(=O)CCl)[C@@H](C)COC`, in [10], the AC50 was 4.35 µM (active). Besides, the result in [1] was inactive.
